System: PXR homodimer (NR concentration 270 nM)
Experiment: PBM binding z-score (relative to random genomic background probes); higher = stronger binding; sequences stand for … in GC…GCGATTGACAGCGTAGAATGAAGG
Outline: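 Binding buffer was PBS pH 7.4 with 2% milk, 0.02% Triton X-100, 1 mM DTT, 0.2 mg/mL BSA and 0.4 mg/ml salmon testes DNA. In it, ligand-free nuclear receptor dimers were incubated 1 h on custom Agilent 4×180K protein-binding microarrays carrying double-stranded probes. Antibodies against each partner (one per run) detected binding, and z-scores were calculated against random background probes after regression normalization of scanned fluorescence.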

Sequence	PBM binding z-score
CGATCTAGGTCACCAGGACAGTGAAGAGGTTGGA	-0.089
CGAACTAGATCACCAGGACAGTGAAGAGGTTGGA	-0.0713
CGAACTAGGTCACCTGGACAGTGAAGAGGTTGGA	0.15
ATATGTAGGTTAGGGTCTTTCAGAAAGTAGGGAA	1.06
CGAACTAGGTCAAAGGACAGTGGAAGGCGACGTA	-0.227
CGAACTAGGTCACCAGGACAGTGCAGAGGTTGGA	0.15
CGAACTAGGTCAAAGGACAGTGATAGGCGACGTA	-0.148
ATATGTAGGTTAGTGTCATTCAGAAAGTAGGGAA	0.763
CGTACTAGGTCACCAGGACAGTGAAGAGGTTGGA	0.369
ATATGTAGGTTAGGCTCATTCAGAAAGTAGGGAA	0.16
ATATGCAGGTTAGGGTCATTCAGAAAGTAGGGAA	1.51
CGAACTAGGTCACCAGGAGAGTGAAGAGGTTGGA	-0.0382
CGAACTAGGTCAAATGACAGTGAAAGGCGACGTA	0.00572
CGAACTAGGTCAAAGGACAGTGACAGGCGACGTA	0.0588
ATAAGTAGGTTAGGGTCATTCAGAAAGTAGGGAA	3.26
CGAACTAGGTCACCAGGACAGTAAAGAGGTTGGA	0.231
ATATGTAGGTGAGGGTCATTCAGAAAGTAGGGAA	1.81
CGAACTAGGTCAGCAGGACAGTGAAGAGGTTGGA	-0.536
CGAACTAGGTCAAAGGACAATGAAAGGCGACGTA	0.00867
CGATCTAGGTCAAAGGACAGTGAAAGGCGACGTA	-0.421

Sequence	PBM binding z-score
ATATGTAGGTTAGAGTCATTCAGAAAGTAGGGAA	0.624
CGAACTAGGTCACCAGGACAGTGAAGAGGTTGGA	0.0754
ATATGTAGGCTAGGGTCATTCAGAAAGTAGGGAA	1.05
CGAACTTGGTCACCAGGACAGTGAAGAGGTTGGA	-0.183
ATATGTAGGTTAGGGGCATTCAGAAAGTAGGGAA	1.48
ATATGTAGGTTAGGGTCATTAAGAAAGTAGGGAA	1.85
ATATGTAGGTTTGGGTCATTCAGAAAGTAGGGAA	1.25
ATATGTAAGTTAGGGTCATTCAGAAAGTAGGGAA	1.59
ATATGAAGGTTAGGGTCATTCAGAAAGTAGGGAA	2.32
CGAACTAGGTCAATGGACAGTGAAAGGCGACGTA	-0.177
CGAACTAGGTAACCAGGACAGTGAAGAGGTTGGA	0.0727
ATATGGAGGTTAGGGTCATTCAGAAAGTAGGGAA	2.35
CGAACTAGGTCACCAGGGCAGTGAAGAGGTTGGA	-0.014
CGAACTAGGTCACCAGGACATTGAAGAGGTTGGA	0.175
CGAACTAGGTCAAAGGACAGCGAAAGGCGACGTA	-0.642
CGAACTAGGCCACCAGGACAGTGAAGAGGTTGGA	-0.217
CGAACTAGGGCACCAGGACAGTGAAGAGGTTGGA	-0.309
CCAACTAGGTCACCAGGACAGTGAAGAGGTTGGA	0.124
CGAACTAGGTCAAAGTACAGTGAAAGGCGACGTA	-0.31

— the supplement of paper PMC6555819
